High-throughput results from PubChem.
CYP2C9 inh: blocks human cytochrome P450 2C9; CYP2C9 Supersomes, luciferin-H conversion, luminescence; inhibition, % at 5 µM; 96,000 tested, 20% active; AID 777;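 active = blocking of liver enzyme CYP2C9 beyond about 50% at 5 µM, limit read from the data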
CYP2C19 activ: activators of human cytochrome P450 2C19; 96,000 tested, under 10 active; P33261; recombinant CYP2C19, luciferin-H EGE luminescence; stronger effect = higher value; 0 = fully inhibited enzyme, 1 = untreated enzyme; activation factor at 5 µM;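 active = activation factor of at least 2 at 5 µM in the primary screen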;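 also: 0 = wells with 2.5 mM tranylcypromine and 1 = vehicle-only wells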
CYP2C19 inh: blocks human cytochrome P450 2C19; inhibition, % at 5 µM; P33261; CYP2C19 Supersomes, luciferin-H EGE luminescence, 30 min; 96,000 tested, 21% active;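 active = CYP2C19 inhibition above a set limit at 5 µM in the primary screen, cut at about 50% in these data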;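 also: plate controls were negative control wells for no effect and 2.5 mM tranylcypromine positive control for full effect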
Cav3 T inh: blocks human Cav3.2 T-type calcium channel. B-score at 10 µM. O95180. AID 449739. 100,000 tested, 4% active. Cav3.2-expressing cells, Fluo-4 calcium fluorescence FDSS; stronger effect = lower value;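 active = single-dose well whose peak fluorescence ratio is a statistical outlier from its plate by either plate-standardised score or position-corrected B-score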
CYP2C9 activ: increases human cytochrome P450 2C9 activity. 96,000 tested, 1.4% active. recombinant CYP2C9, luciferin-H conversion, luminescence; stronger effect = higher value; factor 1 = untreated enzyme, 0 = blocked. activation factor at 5 µM. P11712;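 active = activation factor of 2 or more for CYP2C9 at a 5 µM dose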;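 also: 0 = sulfaphenazole-blocked wells and 1 = vehicle-only wells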
* hit, by the source's call; . = no result shown. Hits are enriched below; roughly 27% of the tested compounds scored in any of these assays.

SMILES	CYP2C9 inh	CYP2C19 activ	CYP2C19 inh	Cav3 T inh	CYP2C9 activ
Cc1ccn2c(-c3csc(NCc4ccco4)n3)c(C)nc2c1	19	0.7	25	.	0.8
COc1cc2c(cc1OC)C1=C(C#N)CN(C3CCCCC3)CN1CC2	52*	0.3	68*	-0.048	0.5
Cc1[nH]nc(N=CC2=C(O)CC(C)(C)CC2=O)c1-c1ccc(Cl)cc1	33	0.8	18	-0.45	0.7
CCOc1ccc(NC(=O)C2CC(=O)N(c3cc(C)cc(C)c3)C2)cc1 (stereo not drawn)	-72	0.8	23	-2.4	1.7
CCn1c2ccccc2c2nnc(SCC(=O)N3CC(C)OC(C)C3)nc21 (stereo not drawn)	-33	0.8	22	0.46	1.3
FC(F)(F)c1cccnc1N1CCN(c2ncnc3nc[nH]c23)CC1	38	0.2	83*	.	0.6
CCN(CC)c1ccc(C2C(C(C)=O)C(=O)CC(C)(O)C2C(C)=O)cc1 (stereo not drawn)	.	.	.	-1.1	.
COc1cc(Cl)c(C)cc1NC(=O)COc1cc(C)nc(C(C)C)n1	51*	0.5	48	0.93	0.5
COc1ccc(S(=O)(=O)N2CCOCC2)c(Cl)c1Cl	-304	0.3	70*	-0.16	4*
COc1cccc(NC(=O)CSCC(=O)Nc2ccccc2)c1	78*	0.4	60*	.	0.2
CCc1nnc(NCn2nc(C)cc2C)s1	2	0.8	18	-0.53	1
CC(NC(=O)Nc1cccc([N+](=O)[O-])c1)(C(F)(F)F)C(F)(F)F	20	0.8	20	-4.9*	0.8
CN1CCN(C2=C(Cl)C(=O)N(Cc3ccccc3)C2=O)CC1	14	0.4	64*	-0.63	0.9
COc1ccc(C2=CC(c3ccc(C)cc3)n3nnnc3N2)cc1 (stereo not drawn)	86*	0.3	75*	-0.43	0.1
CC1CCCC(NC(=O)COC(=O)c2ccc(N(C)C)cc2)C1C (stereo not drawn)	54*	0.2	83*	-2.2	0.5
Cc1ccnc(N2CCC(C(=O)NCc3ccc4c(c3)OCO4)CC2)n1	66*	0.6	45	0.48	0.3
CCc1ccc(-c2nc(CN3CCC(C(=O)NCc4ccccc4OC)CC3)c(C)o2)cc1	-10	0.8	21	-8.6*	1.1
CN(C)C(=O)COc1ccc2ccc(=O)oc2c1	-16	1	-4	0.055	1.2
c1ccc(-c2cc(-c3nn4c(-c5ccco5)nnc4s3)c3ccccc3n2)cc1	77*	0.6	37	-0.76	0.2
Cc1cc(OCC(=O)NCCN2CCOCC2)ccc1Br	-9	0.2	85*	0.053	1.1
O=c1sc2ccccc2n1COc1ccc(Cl)cc1	94*	0	100*	-1.4	0.1
COc1ccc(Cl)cc1C(=O)CSc1nc(N)cc(N)n1	-308	0.8	20	-1.4	4.1*
Cc1ncsc1CCSc1nc2ccccc2c(=O)n1C	68*	0.2	77*	-1.7	0.3
CC(/C=C/c1ccc(O)cc1)=N/O	.	.	.	-0.0063	.
CCOC(=O)c1sc(NC(=O)CSc2nnc(-c3ccc(OC)cc3)n2CCOC)nc1C	.	.	.	-1.1	.
SMILES	CYP2C9 inh	CYP2C19 activ	CYP2C19 inh	Cav3 T inh	CYP2C9 activ
CSc1nnc(-c2cccc(C)c2)n1N	-17	0.9	9	0.87	1.2
CCCS(=O)(=O)N1CCN(c2ccccc2F)CC1	47	0.3	68*	0.75	0.5
O=c1c2ccccc2c2c(O)nc(-c3ccccc3)n2n1Cc1ccccc1	54*	0.9	10	-1.5	0.5
COCCNC(=O)c1ccc(NS(=O)(=O)c2cc(C)ccc2C)cc1	23	1	3	0.72	0.8
Cc1cc(=O)n2[nH]c(=O)c(N=Nc3ccccc3)c2[nH]1	-10	1	-3	0.48	1.1
C=C(C)c1cccc(C(C)(C)NC(=O)Nc2ncccn2)c1	7	0.7	26	-0.87	0.9
CC(=O)Nc1nnc(SCc2ccccc2F)s1	-16	0.5	46	-0.014	1.2
O=C1CC(=C(c2ccccc2)c2ccccc2)C(=O)N1CCCCN1CCN(c2cccc(Cl)c2)CC1	66*	0.7	29	0.12	0.3
COc1ccc(CNc2nc(NCc3ccc(OC)cc3)n(C(=O)c3ccccc3[N+](=O)[O-])n2)cc1	70*	0.6	40	-2.2	0.3
O=C(O)c1ccoc1CN1CCCCC1	.	.	.	0.17	.
Cc1ccnc2nc(C(=O)Nc3ccc4c(c3)OCO4)nn12	44	0.2	75*	0.23	0.6
O=C(NCc1cn2ccccc2n1)c1ccccc1	0	0.7	34	-0.54	1
COc1cccc(-n2nnc3c(=O)n(CC(=O)N4CCCc5ccccc54)cnc32)c1	-7	1.1	-6	0.33	1.1
COc1ccc(-c2c3c(nc4sc5c(=O)[nH]c(C)nc5c24)CCC3)cc1	57*	1.1	-5	1.4	0.4
COc1c(F)c(F)c(C(=O)Nc2ccc(N3CCN(C(C)=O)CC3)c(Cl)c2)c(F)c1F	66*	0.6	38	-1.2	0.3
O=C1CCCN1CC(CN1CCOCC1)Sc1nc2ccccc2c(=O)n1-c1ccccc1 (stereo not drawn)	93*	0.1	88*	.	0.1
COc1ccc(NC(=O)CSc2ccccc2)c(OC)c1	.	.	.	-0.033	.
CCOC(=O)Cn1nnc(-c2ccc(OCC(C)C)cc2)n1	32	0.8	22	0.15	0.7
COc1ccc(OC)c(NC(=O)c2cc(-c3cc(Cl)ccc3O)n[nH]2)c1	-143	1	3	0.046	2.4*
Cc1cccc(-n2nnnc2SCC(=O)c2cc(C)n(Cc3ccco3)c2C)c1	-158	0.5	46	-2.9	2.6*
Cc1cc(C(=O)CSc2nc3ccccc3[nH]2)c(C)n1CC1CCCO1 (stereo not drawn)	56*	0.5	54*	-3.1	0.4
CCOc1ccccc1C1NC(=O)NC(C)=C1C(=O)OC1CCCC1C (stereo not drawn)	1	1	0	-5.3*	1
COC(=O)c1ccc(N2C(=O)CC(N3CCC(O)(c4ccc(Br)cc4)CC3)C2=O)cc1 (stereo not drawn)	12	0.9	12	-0.082	0.9
O=C(COc1ccccc1O)Nc1ccc(Cl)cc1	60*	0.1	88*	-3.5	0.4
CCOC(=O)C1=C(C)N(CCCC(=O)O)C(=O)NC1c1cc2ccccc2c2ccccc12 (stereo not drawn)	.	.	.	0.28	.
SMILES	CYP2C9 inh	CYP2C19 activ	CYP2C19 inh	Cav3 T inh	CYP2C9 activ
CCN(C(=O)CSc1ncccc1C(=O)OC(C)C)c1cccc(C)c1	44	0.5	53*	-5.6*	0.6
Cc1ccccc1NC(=O)c1ccc(-c2ccc(Cl)cc2Cl)o1	49	0.7	33	-7.5*	0.5
CC1CCN(S(=O)(=O)c2ccc(C(=O)OCc3ccc4c(c3)OCO4)cc2)CC1	36	0.9	6	0.07	0.6
O=C(c1ccc(COc2c(F)c(F)cc(F)c2F)o1)N1CCN(c2ccc(Cl)cc2)CC1	39	0.8	18	-2.5	0.6
CCCCn1c(=O)[nH]c(=O)c2c1nc(-c1ccc(C#N)cc1)n2C1CCCC1	62*	0.7	25	-0.64	0.4
COC(=O)c1ccc(NC(=O)NS(=O)(=O)c2ccc(C)cc2)cc1	-13	1.1	-6	-0.35	1.1
C[C@@H]1CC[C@H](O)/C=C/C(=O)O[C@H](C)CC[C@H](O)/C=C/C(=O)O1	.	.	.	0.4	.
